In PubChem BioAssay (NCI):
About 83,000 compounds went through this panel and 20% of them were active in at least one assay; those are over-represented in the sample as a whole.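 The endpoint reported here, percent growth, reads 100 for growth as untreated, 0 for no net growth and -100 for all cells dead.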 Active and inactive are the calls of the source. The calls were made as follows: active = growth percent below 10; inactive = the rest.

Tested on: HL-60(TB) leukemia
Assay: NCI-60 one-dose screen, 48 h (100 = growth as untreated, 0 = no growth, -100 = all killed)
Settings: 10 µM unless noted

Compound | growth
Cc1nccc2c3ccc(OCc4cn(-c5ccc(Br)cc5)nn4)cc3n(CC(C)C)c12 | -48.1% (active)
Cc1nc2nc(N)nc(N)c2nc1C | 94.2% (inactive)
CCC(=O)Nc1ccc(-c2nc(-c3cccc(OC)c3)c(-c3ccnc(Br)c3)[nH]2)cc1 | 49.5% (inactive)
COc1ccc(-c2nn(-c3cccc(Cl)c3)cc2/C=C2\C(=N)N(c3ccccc3)N=C2N)cc1 | 9.27% (active)
O=C(Nc1ccncc1)C(=O)c1cn(S(=O)(=O)c2cccc(F)c2)c2ccccc12 | -9.88% (active)
Cc1ccc(C(c2c(O)c3cc(Br)ccc3[nH]c2=O)c2c(O)c3cc(Br)ccc3[nH]c2=O)cc1 | 92.2% (inactive)
O=S(=O)(Nc1ccc(F)cc1F)c1ccc(-c2cnc(C3CC3)o2)cc1 | 1% (active)
CSc1nc(-c2ccc(O)cc2O)c2c(=O)[nH]c(Nc3ccc(S(=O)(=O)Nc4nc(C)cc(C)n4)cc3)nc2n1 | 114% (inactive)
CC(C)=CCc1cc2c(cc1O)C1=C(C(=O)C3=C(C1=O)S(=O)(=O)CCN3)C(C=C(C)C)O2 (stereo not given) | -36% (active)
COC(=O)Cn1c2c(c3c(OC)cccc31)C(=O)c1ccccc1-2 | 75.6% (inactive)
Cc1ccc2c(C3C(C#N)=C(N)Oc4cc5ccccc5cc43)cc(=O)oc2c1 (stereo not given) | -14.2% (active)
COc1cc2ncnc(NC3CCC(O)CC3)c2cc1OC (stereo not given) | 97.7% (inactive)
O=C(CCl)Oc1ccc(OC(=O)CCl)cc1 | 8.83% (active)
CCOC(=O)/C=C/c1c(C)[nH]c(=O)[nH]c1=O | 75.3% (inactive)
COc1ccc(-c2cc(-c3ccccc3)nc(SCCCCCC(=O)NO)n2)cc1 | -26.2% (active)
CC(C)CN(C(=O)c1ccc(Cl)cc1)c1c(N)n(CC(C)C)c(=O)[nH]c1=O | 90.8% (inactive)
CCOC(=O)c1ccc(NCCC(=O)O)cc1 | 96.4% (inactive)
CN1CCN(CC#CCOC(=O)CNC(=O)[C@]23CCC(C)(C)C[C@H]2C2=CC[C@@H]4[C@@]5(C)CC[C@H](O)C(C)(C)[C@@H]5CC[C@@]4(C)[C@]2(C)CC3)CC1 | 49.7% (inactive)
Cc1nn(-c2ccccc2)c(N)c1N=C1NC(=O)/C(=C/c2ccc(Cl)cc2)S1 | 74.3% (inactive)
CC1(C)N=C(N)N=C(N)N1c1cccc(CN)c1 | 86.8% (inactive)

Compound | growth
NS(=O)(=O)c1ccc(-n2ncc3c(SCc4ccccc4)ncnc32)cc1 | 88.1% (inactive)
COc1cc2ncnc(Nc3ccc(S(=O)(=O)Nc4cc(C)on4)cc3)c2cc1OCCCN1CCN(c2ccc([N+](=O)[O-])cc2)CC1 | 118% (inactive)
COc1ccc(Oc2nc(Nc3ccc(N4CCOCC4)nc3)ncc2NC(=O)c2cc(OC)cc(OC)c2)cc1 | 75% (inactive)
Cc1cnc(C(=O)Nc2nc3ccc(S(=O)(=O)Nc4ccc(C5(C(F)(F)F)CC5)cc4)cc3[nH]2)cn1 | -25.1% (active)
Fc1ccc(-c2cc(C(Cl)Cl)no2)cc1 | 136% (inactive)
Nc1cc(Br)c(-c2nn3c(CCC(=O)c4nc5ccccc5[nH]4)nnc3s2)c(Br)c1 | 100% (inactive)
O=S(=O)(O)c1cc(O)c2c(N=Nc3ccc(Nc4ccccc4)c4c(S(=O)(=O)O)cccc34)cc(S(=O)(=O)O)cc2c1 | 82.7% (inactive)
CCC(c1ccc(OC)cc1)C(CC)c1ccc(O)c(CN2CCCC2)c1 (stereo not given) | -45.9% (active)
COc1cc2c(cc1O)CCN1C[C@@H](CC(C)C)[C@@H](O)C[C@@H]21 | 73.7% (inactive)
O=C1C(Cl)=C(Nc2cccc3ccccc23)C(=O)c2ccccc21 | 71.1% (inactive)
CC1Cc2c(ncnc2-n2cnc3ccccc32)N(C)c2ccccc21 (stereo not given) | 15.9% (inactive)
O=C(Cc1c(F)cccc1Cl)Nc1ccc(S(=O)(=O)Nc2ncccn2)cc1 | 120% (inactive)
CSc1ncccc1C(=O)OCC(=O)Nc1oc(C)c2c(C)n[nH]c(=O)c12 | 98.2% (inactive)
O=C(/C=C/c1cccc(O)c1)c1ccccc1O | 66% (inactive)
O=C(Nc1ccncc1)C(=O)c1cn(S(=O)(=O)c2ccc(Cl)cc2)c2ccccc12 | 18.3% (inactive)
CN(C)c1ccc(/C=C/c2cc[n+](C)c(/C=C/c3ccc(N(C)C)cc3)c2)cc1 | -56.3% (active)
Cc1nc(Nc2cn[nH]c2C(=O)Nc2ccc(CN3CCN(C)CC3)cc2)c2ccsc2n1 | 113% (inactive)
COc1ccc(C(=O)COc2cccc(/C=C3\COc4ccc5ccccc5c4C3=O)c2)cc1 | 72.1% (inactive)
S=C(Nc1ccc(Cl)cc1)Nc1ccc(Cl)cc1 (tested in a mixture with another compound) | 8.57% (active)
COC(=O)c1ccc2c(c1)nc(-c1ccc(O)c(OC)c1)n2-c1cc(C(C)(C)C)[nH]n1 | 103% (inactive)
